According to the supplement of paper PMC10849652:
About 7,900 targets were measured; listed, in parts, are those with a hit and a random draw of the rest. About 0.6% of all pairs of compound and target were hits. Unmarked numbers belong to inactive results.

Assays:
Assay in all cases: log2 fold change, soluble protein after heating vs DMSO (PISA); higher = thermal stabilisation; K562 cells, 10 uM, 30 min; active = over 0.2 and 3.5 SD of the protein, either way, in both replicates (recomputed)
bafetinib = compound: Cc1ccc(NC(=O)c2ccc(CN3CC[C@H](N(C)C)C3)c(C(F)(F)F)c2)cc1Nc1nccc(-c2cncnc2)n1 [bafetinib]
Summary of the method: (§1)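 K562 cells (2×10^6 cells/mL) were treated with 10 μM compound for 30 min, and aliquots were heated for 3 min over 48°C-58°C. Pooled aliquots were extracted in PBS with 0.5% NP-40 at 4°C, and the supernatant after 21,000xg for 90 min was measured by TMTpro 16plex LC-MS/MS with channel sums equalised. Reported thermal stability, relative to control samples and from duplicates, is a log2 fold change.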

[1] = compound: Cc1cccc(CC(=O)N2CCc3c2ccc(-c2cn(C)c4ncnc(N)c24)c3F)n1
Summary of the method: as §1

nilotinib = compound: Cc1cn(-c2cc(NC(=O)c3ccc(C)c(Nc4nccc(-c5cccnc5)n4)c3)cc(C(F)(F)F)c2)cn1 [nilotinib]
Summary of the method: as §1

[2] = compound: Cc1nc(Nc2n[nH]c3c2CN(C(=O)N[C@H](CN(C)C)c2ccccc2)C3(C)C)c2sccc2n1
Summary of the method: as §1

dasatinib = compound: Cc1nc(Nc2ncc(C(=O)Nc3c(C)cccc3Cl)s2)cc(N2CCN(CCO)CC2)n1 [dasatinib]
Summary of the method: as §1

[3] = compound: Cc1ncc(-c2ccnc(Nc3ccc(S(C)(=O)=O)cc3)n2)n1C(C)C
Summary of the method: as §1

[4] = compound: Cn1cc(-c2ccc3c(c2)CCN3C(=O)Cc2cccc(C(F)(F)F)c2)c2c(N)ncnc21
Summary of the method: as §1

[5] = compound: Cn1cc(-c2ccc3nnc(C(F)(F)c4ccc5ncccc5c4)n3n2)cn1
Summary of the method: as §1

tipifarnib = compound: Cn1cncc1[C@@](N)(c1ccc(Cl)cc1)c1ccc2c(c1)c(-c1cccc(Cl)c1)cc(=O)n2C [tipifarnib]
Summary of the method: as §1

mubritinib = compound: FC(F)(F)c1ccc(/C=C/c2nc(COc3ccc(CCCCn4ccnn4)cc3)co2)cc1 [mubritinib]
Summary of the method: as §1

[6] = compound: NC(=O)Nc1cc(-c2cccc(F)c2)sc1C(=O)N[C@H]1CCCNC1
Summary of the method: as §1

[7] = compound: NC(=O)c1cnc(N[C@@H]2CCCC[C@@H]2N)nc1Nc1cccc(-n2nccn2)c1
Summary of the method: as §1

[8] = compound: NC1(c2ccc(-c3nc4ccn5c(=O)[nH]nc5c4cc3-c3ccccc3)cc2)CCC1
Summary of the method: as §1

[9] = compound: NCC(=O)Nc1ccc(-n2nc(C(F)(F)F)cc2-c2ccc3c(ccc4ccccc43)c2)cc1
Summary of the method: as §1

entinostat = compound: Nc1ccccc1NC(=O)c1ccc(CNC(=O)OCc2cccnc2)cc1 [entinostat]
Summary of the method: as §1

vorinostat = compound: O=C(CCCCCCC(=O)Nc1ccccc1)NO [vorinostat]
Summary of the method: as §1

citarinostat = compound: O=C(CCCCCCNC(=O)c1cnc(N(c2ccccc2)c2ccccc2Cl)nc1)NO [citarinostat]
Summary of the method: as §1

silmitasertib = compound: O=C(O)c1ccc2c(c1)nc(Nc1cccc(Cl)c1)c1ccncc12 [silmitasertib]
Summary of the method: as §1

[10] = compound: O=C1NC(=O)C(c2cnc3ccccn23)=C1c1cn2c3c(cc(F)cc13)CN(C(=O)N1CCCCC1)CC2
Summary of the method: as §1

[11] = compound: c1cc(OCCN2CCCCC2)cc(-c2n[nH]c3ccc(-c4nnc[nH]4)cc23)c1
Summary of the method: as §1

Chain of UniProt Q96SZ6 (Q96SZ6 whole entry, looked up): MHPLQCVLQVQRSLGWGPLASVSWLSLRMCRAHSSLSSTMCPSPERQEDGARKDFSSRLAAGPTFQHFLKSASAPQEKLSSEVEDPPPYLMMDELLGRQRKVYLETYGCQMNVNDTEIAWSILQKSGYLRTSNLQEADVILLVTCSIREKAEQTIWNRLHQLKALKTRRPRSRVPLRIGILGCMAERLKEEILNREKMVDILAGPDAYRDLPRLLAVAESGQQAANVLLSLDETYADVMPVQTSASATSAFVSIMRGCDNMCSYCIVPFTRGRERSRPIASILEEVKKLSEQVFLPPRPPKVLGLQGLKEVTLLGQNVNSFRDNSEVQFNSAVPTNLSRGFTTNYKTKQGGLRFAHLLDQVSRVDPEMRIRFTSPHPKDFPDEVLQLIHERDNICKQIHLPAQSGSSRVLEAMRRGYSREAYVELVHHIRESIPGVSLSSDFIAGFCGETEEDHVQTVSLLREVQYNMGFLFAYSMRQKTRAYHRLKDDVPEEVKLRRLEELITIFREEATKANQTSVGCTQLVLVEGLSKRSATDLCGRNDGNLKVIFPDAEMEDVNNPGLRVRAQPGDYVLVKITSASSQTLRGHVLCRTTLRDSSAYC
Chain of UniProt Q92851 (Q92851 whole entry, looked up): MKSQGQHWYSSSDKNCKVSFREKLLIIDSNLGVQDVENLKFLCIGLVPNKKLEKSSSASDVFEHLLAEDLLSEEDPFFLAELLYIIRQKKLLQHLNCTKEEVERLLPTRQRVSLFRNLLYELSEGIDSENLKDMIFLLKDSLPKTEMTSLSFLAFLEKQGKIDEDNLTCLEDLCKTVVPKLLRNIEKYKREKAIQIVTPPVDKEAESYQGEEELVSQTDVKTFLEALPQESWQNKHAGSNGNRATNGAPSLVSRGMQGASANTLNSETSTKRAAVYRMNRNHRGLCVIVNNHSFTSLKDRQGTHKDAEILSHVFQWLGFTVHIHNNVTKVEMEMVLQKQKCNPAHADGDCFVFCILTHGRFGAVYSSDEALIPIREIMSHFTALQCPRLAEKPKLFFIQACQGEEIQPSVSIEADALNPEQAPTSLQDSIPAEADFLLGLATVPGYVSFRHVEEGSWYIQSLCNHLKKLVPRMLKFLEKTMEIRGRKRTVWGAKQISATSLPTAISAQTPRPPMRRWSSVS
Chain of UniProt Q14677 (Q14677 whole entry, looked up): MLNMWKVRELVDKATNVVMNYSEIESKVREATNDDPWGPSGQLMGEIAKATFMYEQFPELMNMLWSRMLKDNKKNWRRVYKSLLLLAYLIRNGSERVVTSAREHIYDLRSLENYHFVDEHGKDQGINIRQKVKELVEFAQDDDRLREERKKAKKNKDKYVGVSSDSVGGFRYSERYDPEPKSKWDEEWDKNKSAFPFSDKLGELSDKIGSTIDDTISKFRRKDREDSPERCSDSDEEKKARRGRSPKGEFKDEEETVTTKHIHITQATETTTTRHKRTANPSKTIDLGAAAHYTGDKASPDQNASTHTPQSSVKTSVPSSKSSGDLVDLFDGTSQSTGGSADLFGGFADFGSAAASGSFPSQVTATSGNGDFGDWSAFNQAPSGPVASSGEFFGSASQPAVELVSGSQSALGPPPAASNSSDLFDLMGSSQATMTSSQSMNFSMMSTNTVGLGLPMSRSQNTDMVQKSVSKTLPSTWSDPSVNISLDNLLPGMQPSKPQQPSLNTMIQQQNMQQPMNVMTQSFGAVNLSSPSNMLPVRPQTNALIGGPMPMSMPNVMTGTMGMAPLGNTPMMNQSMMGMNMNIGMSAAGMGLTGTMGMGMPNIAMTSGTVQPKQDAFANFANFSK
Chain of UniProt Q8WUX2 (Q8WUX2 whole entry, looked up): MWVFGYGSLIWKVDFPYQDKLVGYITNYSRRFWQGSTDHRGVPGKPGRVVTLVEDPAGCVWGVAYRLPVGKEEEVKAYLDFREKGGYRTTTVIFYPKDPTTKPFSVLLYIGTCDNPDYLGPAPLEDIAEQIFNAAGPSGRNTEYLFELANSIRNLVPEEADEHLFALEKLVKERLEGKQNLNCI
Chain of UniProt P48729 (P48729 whole entry, looked up): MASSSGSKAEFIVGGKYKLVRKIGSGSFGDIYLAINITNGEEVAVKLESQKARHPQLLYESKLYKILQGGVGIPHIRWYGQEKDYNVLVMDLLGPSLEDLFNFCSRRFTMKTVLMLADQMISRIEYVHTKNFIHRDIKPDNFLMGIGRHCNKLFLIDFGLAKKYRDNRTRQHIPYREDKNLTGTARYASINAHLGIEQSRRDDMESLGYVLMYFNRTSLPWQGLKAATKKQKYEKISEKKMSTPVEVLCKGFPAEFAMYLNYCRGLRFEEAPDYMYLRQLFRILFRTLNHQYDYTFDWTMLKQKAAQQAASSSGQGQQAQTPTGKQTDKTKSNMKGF
Chain of UniProt Q9Y6K0 (Q9Y6K0 whole entry, looked up): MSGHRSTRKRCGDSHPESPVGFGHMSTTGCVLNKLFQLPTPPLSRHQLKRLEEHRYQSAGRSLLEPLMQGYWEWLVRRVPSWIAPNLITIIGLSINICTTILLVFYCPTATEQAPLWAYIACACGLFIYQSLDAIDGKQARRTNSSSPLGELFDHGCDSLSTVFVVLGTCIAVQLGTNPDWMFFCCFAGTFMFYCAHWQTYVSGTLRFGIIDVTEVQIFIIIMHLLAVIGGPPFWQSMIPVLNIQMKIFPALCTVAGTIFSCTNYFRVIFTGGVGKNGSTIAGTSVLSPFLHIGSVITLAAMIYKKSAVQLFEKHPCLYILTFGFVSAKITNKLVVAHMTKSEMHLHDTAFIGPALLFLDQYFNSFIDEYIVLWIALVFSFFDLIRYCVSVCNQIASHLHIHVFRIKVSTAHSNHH
Chain of UniProt P10606 (P10606 whole entry, looked up): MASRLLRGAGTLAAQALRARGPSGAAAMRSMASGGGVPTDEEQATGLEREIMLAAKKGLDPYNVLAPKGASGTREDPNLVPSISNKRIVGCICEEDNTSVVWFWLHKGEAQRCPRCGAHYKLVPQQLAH
Chain of UniProt Q9NYV4 (Q9NYV4 whole entry, looked up): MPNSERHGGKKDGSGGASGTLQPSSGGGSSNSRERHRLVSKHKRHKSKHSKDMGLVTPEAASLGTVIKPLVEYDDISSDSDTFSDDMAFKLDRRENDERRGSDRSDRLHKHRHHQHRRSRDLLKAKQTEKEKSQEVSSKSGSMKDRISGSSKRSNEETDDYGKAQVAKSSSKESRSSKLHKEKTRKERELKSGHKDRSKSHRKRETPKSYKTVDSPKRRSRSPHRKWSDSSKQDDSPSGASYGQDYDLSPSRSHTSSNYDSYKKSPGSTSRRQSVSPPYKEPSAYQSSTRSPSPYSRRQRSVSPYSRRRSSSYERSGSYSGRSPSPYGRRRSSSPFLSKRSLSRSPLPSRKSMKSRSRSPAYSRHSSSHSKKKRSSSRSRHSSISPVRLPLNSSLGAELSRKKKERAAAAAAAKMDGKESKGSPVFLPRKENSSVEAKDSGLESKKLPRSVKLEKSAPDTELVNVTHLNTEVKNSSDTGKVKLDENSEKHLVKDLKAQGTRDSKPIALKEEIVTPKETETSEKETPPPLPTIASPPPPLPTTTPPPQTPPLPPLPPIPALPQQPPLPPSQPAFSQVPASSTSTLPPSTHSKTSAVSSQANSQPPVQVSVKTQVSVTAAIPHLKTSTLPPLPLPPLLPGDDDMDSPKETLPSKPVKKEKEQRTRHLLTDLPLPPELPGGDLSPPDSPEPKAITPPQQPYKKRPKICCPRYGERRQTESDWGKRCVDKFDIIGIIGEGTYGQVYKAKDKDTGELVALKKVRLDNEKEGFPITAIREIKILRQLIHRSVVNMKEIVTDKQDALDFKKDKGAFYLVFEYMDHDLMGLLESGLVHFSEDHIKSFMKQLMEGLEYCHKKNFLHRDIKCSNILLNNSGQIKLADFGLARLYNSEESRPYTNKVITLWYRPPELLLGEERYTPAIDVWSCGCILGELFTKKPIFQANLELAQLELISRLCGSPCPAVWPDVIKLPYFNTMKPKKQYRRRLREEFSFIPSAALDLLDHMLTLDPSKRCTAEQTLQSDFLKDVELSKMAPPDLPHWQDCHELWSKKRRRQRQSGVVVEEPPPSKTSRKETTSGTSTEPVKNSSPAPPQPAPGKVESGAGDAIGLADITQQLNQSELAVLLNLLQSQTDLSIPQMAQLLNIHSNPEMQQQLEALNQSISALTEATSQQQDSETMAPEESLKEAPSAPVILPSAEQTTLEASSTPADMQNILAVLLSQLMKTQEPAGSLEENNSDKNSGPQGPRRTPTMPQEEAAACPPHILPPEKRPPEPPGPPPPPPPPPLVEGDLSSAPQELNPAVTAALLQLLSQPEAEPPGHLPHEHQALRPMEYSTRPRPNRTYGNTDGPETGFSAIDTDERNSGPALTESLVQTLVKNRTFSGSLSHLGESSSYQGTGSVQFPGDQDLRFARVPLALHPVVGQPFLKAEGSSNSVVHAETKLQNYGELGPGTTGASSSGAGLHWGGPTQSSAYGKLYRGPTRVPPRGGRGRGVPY
Chain of UniProt Q99627 (Q99627 whole entry, looked up): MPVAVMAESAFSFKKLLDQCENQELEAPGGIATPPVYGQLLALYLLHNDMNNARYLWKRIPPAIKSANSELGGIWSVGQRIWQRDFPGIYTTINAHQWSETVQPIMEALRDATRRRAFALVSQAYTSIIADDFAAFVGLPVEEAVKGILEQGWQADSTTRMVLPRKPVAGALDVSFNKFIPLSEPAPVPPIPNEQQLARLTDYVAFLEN
Chain of UniProt P48730 (P48730 whole entry, looked up): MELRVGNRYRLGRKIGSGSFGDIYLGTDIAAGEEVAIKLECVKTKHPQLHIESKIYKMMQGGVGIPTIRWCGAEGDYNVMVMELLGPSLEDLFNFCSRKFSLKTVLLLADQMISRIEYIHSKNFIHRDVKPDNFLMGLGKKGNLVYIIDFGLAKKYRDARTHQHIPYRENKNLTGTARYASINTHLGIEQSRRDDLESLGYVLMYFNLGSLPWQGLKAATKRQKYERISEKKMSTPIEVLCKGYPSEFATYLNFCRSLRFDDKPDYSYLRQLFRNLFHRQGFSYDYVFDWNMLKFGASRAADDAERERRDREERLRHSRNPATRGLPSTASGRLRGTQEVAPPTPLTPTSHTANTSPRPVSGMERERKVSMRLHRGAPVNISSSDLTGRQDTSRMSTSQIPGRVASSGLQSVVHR

Row | Target | log2 fold change (bafetinib) | log2 fold change [1] | log2 fold change (nilotinib) | log2 fold change [2] | log2 fold change (dasatinib) | log2 fold change [3] | log2 fold change [4] | log2 fold change [5] | log2 fold change (tipifarnib) | log2 fold change (mubritinib) | log2 fold change [6] | log2 fold change [7] | log2 fold change [8] | log2 fold change [9] | log2 fold change (entinostat) | log2 fold change (vorinostat) | log2 fold change (citarinostat) | log2 fold change (silmitasertib) | log2 fold change [10] | log2 fold change [11]
1 | CLSPN (UniProt Q9HAW4) | -0.071 | -0.035 | 0.018 | -0.011 | 0.094 | -0.123 | -0.021 | -0.03 | 0.045 | 0.053 | -0.015 | -0.009 | -0.003 | -0.013 | -0.048 | -0.028 | 0.026 | 0.053 | -0.062 | -0.086
2 | CEPT1 (UniProt Q9Y6K0) | -0.048 | 0.032 | -0.052 | 0.156 | -0.008 | 0.044 | 0.031 | -0.014 | -0.055 | -0.012 | -0.065 | -0.101 | -0.215 | -0.156 | 0.065 | -0.078 | -0.023 | -0.014 | -0.054 | -0.085
3 | CSNK1A1 (UniProt P48729) | -0.044 | -0.156 | -0.106 | -0.008 | 0.011 | 0.033 | -0.118 | -0.055 | 0.022 | -0.086 | -0.067 | -0.001 | 0.031 | 0.019 | 0.023 | -0.087 | 0.016 | 0.048 | 0.243 | -0.084
4 | CLINT1 isoform 3 (UniProt Q14677) | 0.024 | -0.083 | 0.042 | 0.037 | 0.264 (active) | -0.026 | -0.071 | -0.083 | 0.017 | 0.045 | 0.106 | -0.027 | 0.078 | 0.058 | -0.052 | -0.035 | -0.048 | 0.008 | 0.024 | 0.015
5 | COPS8 (UniProt Q99627) | -0.021 | 0.025 | 0.018 | -0.008 | 0.006 | 0.007 | 0.107 | 0.146 | -0.017 | 0.025 | 0.02 | 0.038 | -0.042 | 0.043 | 0.034 | 0.041 | 0.056 | 0.044 | -0.077 | 0.018
6 | CDK12 (UniProt Q9NYV4) | 0.298 | 0.079 | 0.136 | -0.631 (active) | 0.23 | -0.301 | -0.484 | -0.123 | 0.156 | -0.043 | -0.002 | 0.005 | 0.06 | 0.01 | 0.005 | 0.089 | -0.051 | -0.081 | 0.179 | -0.242
7 | CASP10 isoform 4 (UniProt Q92851) | 0.001 | -0.394 | -0.087 | -0.103 | -0.301 | 0.037 | -0.044 | 0.063 | 0.119 | 0.084 | -0.089 | -0.058 | -0.084 | -0.055 | -0.05 | 0.258 | 0.123 | 0.076 | 0.089 | -0.13
8 | CDK5RAP3 isoform 4 (UniProt Q96JB5) | 0.039 | 0.122 | -0.094 | 0.012 | -0.082 | 0.054 | 0.008 | 0.024 | -0.052 | 0.083 | -0.025 | -0.029 | -0.092 | -0.097 | 0.056 | 0.04 | 0.065 | -0.004 | -0.04 | 0.019
9 | COX5B (UniProt P10606) | -0.032 | 0.013 | 0.026 | 0.011 | 0.105 | -0.043 | 0.134 | 0.221 | -0.108 | 0.024 | 0.041 | 0.031 | 0.053 | -0.015 | -0.006 | -0.151 | 0.02 | -0.04 | -0.131 | 0.034
10 | CDK5RAP1 (UniProt Q96SZ6) | -0.052 | -0.058 | 0 | -0.008 | 0.175 | -0.006 | 0.044 | 0.017 | 0.031 | -0.03 | -0.107 | 0.047 | -0.114 | 0.199 | -0.008 | -0.089 | -0.055 | 0.06 | -0.023 | -0.031
11 | CASP2 (UniProt P42575) | 0.041 | -0.035 | -0.037 | 0.076 | -0.165 | 0.114 | 0.105 | -0.056 | -0.118 | 0.006 | -0.317 | -0.047 | -0.099 | 0.065 | 0.017 | 0.13 | 0.058 | 0.051 | -0.008 | -0.032
12 | CCNH (UniProt P51946) | -0.064 | -0.01 | -0.008 | 0.113 | 0.023 | -0.056 | -0.005 | 0.005 | 0.051 | 0.08 | -0.043 | -0.009 | 0.024 | -0.02 | -0.006 | -0.028 | 0.015 | 0.02 | -0.083 | -0.027
13 | CDKN2AIP (UniProt Q9NXV6) | 0.034 | 0.021 | -0.021 | 0.034 | -0.041 | 0.015 | -0.049 | -0.012 | 0.046 | -0.011 | 0.003 | 0.044 | -0.018 | -0.026 | 0.017 | 0.027 | 0.013 | 0.026 | 0.022 | -0.071
14 | CSNK1D (UniProt P48730) | 0.1 | 0.064 | -0.025 | 0.073 | 0.119 | 0.241 | -0.083 | -0.042 | 0.051 | -0.148 | -0.043 | 0.185 | 0.106 | -0.02 | -0.062 | 0 | -0.025 | 0.054 | 0.107 | 0.173
15 | CHAMP1 (UniProt Q96JM3) | -0.134 | 0.049 | 0 | -0.132 | -0.092 | -0.123 | 0.026 | 0.067 | 0.014 | 0.056 | -0.034 | -0.136 | 0.007 | -0.031 | 0.001 | 0.137 | -0.007 | -0.02 | -0.051 | -0.078
16 | CHAC2 (UniProt Q8WUX2) | -0.052 | -0.003 | 0.078 | -0.153 | 0.012 | 0.012 | -0.004 | -0.006 | -0.037 | 0.045 | 0.022 | -0.019 | -0.008 | -0.028 | -0.017 | -0.016 | -0.232 | 0.022 | -0.03 | 0.419 (active)
